For 38 compounds, outcome results are on record in PubChem BioAssay AID743291 (Broad Institute, 2014).

Measured potencies and affinities stand elsewhere. Active and inactive are the calls of the source.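 Rule for the calls: active = signal drop with fitted half-maximal dose at most twice the top valid dose, active in every repeat; inconclusive = repeats disagree, or flat partial inhibition, or poor fit; inactive = inactive in every repeat, including opposite effects.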

The target in this assay is Caspase-3 (Homo sapiens) (UniProt P42574). Put plainly: caspase-3 enzyme inhibitors, selectivity check, dose response, selectivity assay for caspase-6 allosteric inhibitor project, biochemical, fluorescence, cherry-picked samples (AID 743291). The settings on record: Recombinant caspase-3, Z-DEVD-R110 cleavage fluorescence; series mostly up to 35 µM.
Sequence of Caspase-3 (Homo sapiens) (P42574 whole entry, looked up): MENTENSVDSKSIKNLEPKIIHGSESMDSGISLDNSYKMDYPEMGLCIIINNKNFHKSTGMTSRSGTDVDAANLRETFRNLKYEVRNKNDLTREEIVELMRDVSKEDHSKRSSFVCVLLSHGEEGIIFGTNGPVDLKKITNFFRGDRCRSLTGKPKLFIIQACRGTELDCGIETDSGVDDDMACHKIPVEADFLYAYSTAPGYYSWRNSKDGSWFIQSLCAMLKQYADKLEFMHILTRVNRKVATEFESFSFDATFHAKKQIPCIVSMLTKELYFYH
With `O=C(COC(=O)c1ccccc1)Nc1ncc([N+](=O)[O-])s1`, the result was inactive.

Regarding `O=C(COC(=O)c1ccc([N+](=O)[O-])s1)Nc1cccc(S(=O)(=O)NC2=NCCCCC2)c1`, the result was inactive.

For `O=c1[nH]c(Nc2ccc(F)cc2)cc2ccccc12`, the result was inactive.

Take `Cn1cnnc1SCC(=O)Nc1ncc([N+](=O)[O-])s1`: the outcome was inactive.

Turning to `COc1cc(NC(C)CCCN)c2ncccc2c1` (stereo not drawn), the outcome was inactive.

On to `O=C(O)CCc1ccc(-c2ccc(Br)cc2)n1CC(=O)O`, for which the result was inactive.

For the compound `COc1ccc(NC(=O)CN(C)C(=O)c2cccc(-n3cccc3)c2)cc1`, the result was inactive.

For `Cc1c(CCC(=O)O)c(=O)oc2c(C)c(OCc3ccccc3Cl)ccc12`, the result was inactive.

With `COc1cc(-c2ccc(Nc3ccccc3C(=O)O)c(OC)c2)ccc1Nc1ccccc1C(=O)O`, the result was inactive.

Consider `COc1cc(NC(=O)COC(=O)c2ccc([N+](=O)[O-])s2)cc(OC)c1OC`, for which the outcome was inactive.

In the case of `Cc1[nH]nc(S(=O)CC(=O)O)c1[N+](=O)[O-]` (stereo not drawn), the outcome was inactive.

For the compound `CO[C@H]1CN(C)C(=O)c2cc(NC(C)=O)ccc2OC[C@@H](C)N(C(=O)CC2CC2)C[C@H]1C`, the outcome was inactive.

Take `COc1ccccc1NC(=O)COC(=O)c1ccc([N+](=O)[O-])s1`: the outcome was inactive.

`Nc1cc2c(cc1Br)[nH]c(=O)c1ccccc12`: the outcome was inactive.

Consider `O=C(COC(=O)c1ccc([N+](=O)[O-])s1)Nc1ccc(F)cc1`, for which the result was inactive.

For `Nc1ccc(Nc2ccccc2)c(S(=O)(=O)O)c1`, the outcome was inactive.

As to `Cc1cccc(NC(=O)CNC(=O)c2cccc(-n3cccc3)c2)c1C`, the outcome was inactive.

Take `Nc1c(O)cccc1C(=O)O`: the outcome was inactive.

As to `CN(CC(=O)Nc1c(Cl)cccc1Cl)C(=O)c1cccc(-n2cccc2)c1`, the outcome was inactive.

`CCCCNC(=O)c1nc(C2CCNCC2)oc1-c1cccc(C(F)(F)F)c1`: the result was inactive.

Take `O=C(COC(=O)c1ccc([N+](=O)[O-])s1)Nc1ccccc1`: the result was inactive.

In the case of `CCCCN(C(=O)c1cccc(-n2cccc2)c1)c1c(N)n(CCC)c(=O)[nH]c1=O`, the outcome was inactive.

`O=c1[nH]c(Nc2ccccc2Cl)cc2ccccc12`: the outcome was inactive.

For the compound `CCOC(=O)[C@H](Cc1c[nH]c2ccccc12)NC(=O)CN=[N+]=[N-]`, the result was inactive.

Consider `CCCc1nc2c(=O)n(C)c(=O)nc-2n(C)n1`, for which the outcome was inactive.

For the compound `O=C(Nc1ccc2nc3n(c(=O)c2c1)CCCCC3)c1c(F)ccc([N+](=O)[O-])c1F`, the result was inactive.

For the compound `CCCCN(C(=O)c1cccc(-n2cccc2)c1)c1c(N)n(Cc2ccccc2)c(=O)[nH]c1=O`, the result was inactive.

With `CN(CC(=O)Nc1ccccc1Cl)C(=O)COC(=O)c1ccc([N+](=O)[O-])s1`, the outcome was inactive.

Turning to `Cc1ccc(S(=O)c2ccc([N+](=O)[O-])c3nonc23)cc1` (stereo not drawn), the result was inactive.

Consider `Oc1cc(NCCN2CCOCC2)cc2cccnc12`, for which the result was inactive.

Take `CCOC(=O)c1sc2nc(OCCN3CCOCC3)cc(C)c2c1N`: the result was inactive.

Regarding `O=C(c1cccc(-n2cccc2)c1)N1CCN(S(=O)(=O)c2ccccc2)CC1`, the outcome was inactive.

With `Cc1ccc(C)c(NC(=O)CN(C)C(=O)c2cccc(-n3cccc3)c2)c1`, the result was inactive.

On to `CNS(=O)(=O)c1cccc(C(=O)OCC(=O)N2c3ccccc3NC(=O)C2(C)C)c1`, for which the result was inactive.

For `COc1ccc(OC)c(Nc2cc3ccccc3c(=O)[nH]2)c1`, the outcome was inactive.

For `NS(=O)(=O)c1ccc(NC(=O)COC(=O)c2ccc([N+](=O)[O-])s2)cc1`, the result was inactive.

As for `COc1cc(NC(C)CCCNC(C)C)c2ncccc2c1OC` (stereo not drawn), the outcome was inactive.

For the compound `[O-][n+]1onc2c1CCc1c-2nn(-c2ccccc2Cl)[n+]1[O-]`, the result was inactive.
